# Laboratory results from PubChem BioAssay.
# A number with no mark means an inactive call. Active and inactive are the calls of the source.
# Assay: viability profiling in MM1S myeloma cells – cell-based, resazurin fluorescence, basal, 24 h, PK04 Diversity Set, profiling panel (AID 1174);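 further: MM1S multiple myeloma cell line; test concentration not given here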
# Details: higher = more signal, called active from +8 up or from −8 down
row,SMILES,z-score
1,COC(=O)[C@@]1(Cc2ccc(F)cc2)[C@H]2c3cc(C(=O)N(C)C)n(CCc4ccc(O)c(O)c4)c3C[C@H]2CN1C(=O)c1ccccc1,-1.01
2,CCOC(=O)C1=CC[C@@H](c2ccc(OC)cc2)N(S(=O)(=O)c2ccc(C)cc2)[C@H]1c1ccc(C)cc1,-0.616
3,[N-]=[N+]=NCc1ccccc1[C@@H]1OC(c2ccc(OCCCO)cc2)=N[C@]1(Cc1ccccc1N=[N+]=[N-])C(=O)O,0.589
4,COC(=O)[C@@]1(Cc2ccccc2)[C@H]2c3cc(C(=O)N(C)C)n(CCSC(=N)N)c3C[C@H]2CN1C(=O)c1ccccc1,-0.399
5,Cc1ccc(S[C@]2(C(=O)NC(C)C)CC(=O)N(C3CCCCC3)[C@@H]2c2ccc(CO)cc2I)cc1,-0.611
6,COC(=O)C(CC#Cc1ccc2c(c1)[C@]1(C(=O)N2)[C@H](C(=O)N2CCc3cc(OC)c(OC)cc3C2)[C@H]2C(=O)O[C@H](c3ccccc3)[C@H](c3ccccc3)N2[C@@H]1c1ccccc1OCCO)C(=O)OC,-1.03
7,C=CC[C@@]12N=C(c3ccc(OCCCO)cc3)O[C@@H]1c1ccccc1N(CCC)C2=O,-1.19
8,CCC(CC)C(O)C1C=CC2C(=O)N(c3ccccc3)C(=O)C2N1Nc1ccccc1F (stereo unspecified),-0.0479
9,C=C(COC)/C(=C/C[C@H](OC(C)=O)c1ccccc1OCCO)c1cc(C(=O)OC)ccc1OC,0.181
10,CN(C)CCCC[C@@H]1NC(=O)[C@@H]2C[C@H](C(=O)NCCCCCN)[C@H](c3cccc(OCCO)c3)N2C1=O,1.49
11,COC(=O)C[C@H]1O[C@@]2(C[C@@H]1[Si](C)(C)C)C(=O)N(C)c1ccccc12,1.41
12,NC(=O)N1C(=O)C2C(C1=O)C1C=C(CCCO)C2C(C2CC2)N1Cc1sc2ccccc2c1Cl (stereo unspecified),0.691
13,CCOC(=O)C1=CCC(c2cc3ccccc3[nH]2)N(CCN2CC(C(=O)OCC)=CCC2c2cc3ccccc3[nH]2)C1 (stereo unspecified),-1.98
14,COCC(=C=CC[C@H](O)c1ccccc1OCCO)C[C@H](O)COCc1ccccc1,0.442
15,COc1ccc([Si](C)(C)[C@@H]2[C@@H](CC(=O)N3CCC[C@H]3CO)O[C@]3(C(=O)N(Cc4ccc(N5CCOC5=O)cc4)c4ccccc43)[C@H]2C)cc1,-2.01
16,C=C(CCCC)C(=O)CC[C@H](OC(=O)c1ccccc1-c1ccccc1C(=O)O)c1ccc(OCCO)cc1,-0.429
17,COC(=O)[C@@]1(Cc2ccc(F)cc2)[C@H]2c3cc(C(=O)N4CCCC4)n(Cc4ccccn4)c3C[C@H]2CN1C(=O)c1ccccc1,-2.15
18,O=C1NC(=O)C2C1C=CC(C(O)c1ccc([N+](=O)[O-])cc1)N2Nc1ccccn1 (stereo unspecified),-0.76

row,SMILES,z-score
1,CCCC#C[Si](O[C@H](CC)c1cn(Cc2ccccc2)nn1)(C(C)C)C(C)C,-1.05
2,COCCCNC(=O)[C@@]1(CCC(=O)OC(C)(C)C)COC(c2ccc(OCCCO)cc2)=N1,1.27
3,C=C(CCCC)/C(=C/C[C@H](OC(C)=O)c1cccc(OCCO)c1)c1cnc2ccccc2c1,-0.117
4,CN(C)C(=O)[C@]1(Cc2ccccc2)N=C(c2ccc(OCCCO)cc2)O[C@@H]1c1ccccc1CN=[N+]=[N-],-0.0662
5,Cc1ccc(S[C@]2(C(=O)NCc3ccccc3)CC(=O)N(Cc3ccccc3C(F)(F)F)[C@@H]2c2ccc(CO)cc2)cc1,0.103
6,CCCN1C(=O)[C@]2(CCC(=O)OC(C)(C)C)N=C(c3ccc(OCCCO)cc3)O[C@@H]2c2ccccc21,-2.08
7,C[N+](C)(C)CCCC[C@@H]1NC(=O)[C@H]2C[C@@H](C(=O)NCCCCCNC(=O)CS)[C@@H](c3cccc(OCCO)c3)N2C1=O,0.703
8,CO[C@H]1O[C@H](CO)[C@@H](OC(=O)Nc2ccccc2-c2ccccc2)[C@H](OC(=O)Nc2ccccc2)[C@H]1OC(=O)Nc1ccccc1,-3.07
9,CC(C)=C1C(=O)C(c2ccccc2)=C2CN3C(=O)N(CCc4ccccc4)C(=O)[C@]3(C)[C@H]21,-1.56
10,C[C@]1(C(=O)O)c2ccccc2C(=O)N(Cc2cc(F)cc(C(F)(F)F)c2)[C@H]1c1ccc(CO)cc1,0.449
11,CN(C)CCCNC(=O)[C@@]1(Cc2ccccc2I)c2ccccc2C(=O)N(C2CCCCC2)[C@H]1c1ccc(CO)cc1,-8.24 (active)
12,C#CCN1[C@@H](Cc2ccccc2)C(=O)O[C@H](Cc2ccccc2)[C@@H]1/C=C/C1CC1,1.56
13,CCCc1cc2c(n1CCc1ccc(Cl)cc1)C(C)C1CN(C(=O)c3ccccc3)C(C)(C(=O)OC)C21 (stereo unspecified),-2.85
14,CN1C(=O)[C@@H]2[C@@H](CC(COc3ccccc3)=C3[C@@H](CCc4ccccc4)OB(O)C[C@@H]32)C1=O,-0.675
15,CC(C)(C)OC(=O)CC[C@]1(C(=O)NCC(O)CO)N=C(c2ccc(OCCCO)cc2)O[C@H]1c1ccccc1N=[N+]=[N-] (stereo partly specified),-1.58
16,COc1ccc([Si](C)(C)[C@H]2[C@H](CC(=O)N3CCC[C@H]3CO)O[C@@]3(C(=O)N(Cc4ccc(N5CCCCC5=O)cc4)c4ccccc43)[C@@H]2C)cc1,-0.563
17,C=CCOC(=O)[C@H]1[C@@H]2C(=O)O[C@@H](c3ccccc3)[C@@H](c3ccccc3)N2[C@@H](c2ccc(OCCOC(=O)[C@@H]3C[C@@H]4C(=O)N[C@@H](CCCC[N+](C)(C)C)C(=O)N4[C@@H]3c3ccc(O)cc3)cc2)[C@]12C(=O)Nc1ccc(I)cc12,-1.17
18,O=C(NCc1ccc(F)cc1)[C@H]1C[C@H]2C(=O)N3CCC[C@H]3C(=O)N2[C@H]1c1ccc(O)cc1,0.698
